# From publication PMC7862700, “An all-to-all approach to the identification of sequence-specific readers for epigenetic DNA modifications on cytosine”
# How the values were obtained:
# Test in all cases: DAPPL (digital affinity profiling via proximity ligation, sequencing); 10 mM Tris-HCl pH 7.5, 50 mM NaCl, 1 mM DTT, 4% glycerol, room temperature, 30 min; GST-TFs on glutathione beads, 16-mer random dsDNA library, 0.1% formaldehyde crosslink after washing; high values mean tight binding
# [1] = target: T1, FEV (Homo sapiens, UniProt Q99581 1-238); settings: protein: recombinant; tags: N-terminal GST; dsDNA, one strand shown
# T1 sequence: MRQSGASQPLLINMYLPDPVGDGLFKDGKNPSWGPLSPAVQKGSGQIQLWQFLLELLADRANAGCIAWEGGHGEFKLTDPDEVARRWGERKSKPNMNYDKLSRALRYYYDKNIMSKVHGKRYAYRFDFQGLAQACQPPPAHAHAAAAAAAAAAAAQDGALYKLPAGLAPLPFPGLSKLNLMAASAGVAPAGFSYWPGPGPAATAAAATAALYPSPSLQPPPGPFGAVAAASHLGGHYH
# How it was run: (§1)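 Pools of DNA-barcoded human transcription factors, expressed in yeast as GST fusions on glutathione beads and combined with a tag-only sample, were incubated with 200 nmole of a 16-mer random double-stranded DNA library. Incubation took 30 min at room temperature in Tris/NaCl/DTT/glycerol buffer and was followed by washing, 0.1% formaldehyde crosslinking, proximity ligation (BsaI/T4 ligase, 1 h, 37 °C), PCR amplification and sequencing on an Illumina NextSeq500. Binding signal is the ratio of a hexamer's read frequency for a factor to its frequency for the tag-only sample.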
# [2] = target: ETV5 (Homo sapiens, UniProt P41161 1-510); settings: protein: recombinant; tags: N-terminal GST; dsDNA, one strand shown
# ETV5, sequence (P41161 whole entry): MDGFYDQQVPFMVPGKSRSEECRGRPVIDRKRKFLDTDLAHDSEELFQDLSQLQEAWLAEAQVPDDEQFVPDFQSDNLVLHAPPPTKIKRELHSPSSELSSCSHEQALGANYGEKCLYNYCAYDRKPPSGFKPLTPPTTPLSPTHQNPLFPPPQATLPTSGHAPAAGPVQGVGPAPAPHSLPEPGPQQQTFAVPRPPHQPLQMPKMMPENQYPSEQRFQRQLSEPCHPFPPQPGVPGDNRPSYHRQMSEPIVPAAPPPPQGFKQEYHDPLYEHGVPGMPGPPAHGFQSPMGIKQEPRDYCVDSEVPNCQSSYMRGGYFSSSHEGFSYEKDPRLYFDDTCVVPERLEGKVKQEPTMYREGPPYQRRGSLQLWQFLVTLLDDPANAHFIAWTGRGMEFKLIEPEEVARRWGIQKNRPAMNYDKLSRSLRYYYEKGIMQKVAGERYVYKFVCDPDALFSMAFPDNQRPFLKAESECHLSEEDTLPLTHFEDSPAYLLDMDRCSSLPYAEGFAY
# How it was run: as §1
# [3] = target: HSF1 (Homo sapiens, UniProt Q00613 1-529); settings: protein: recombinant; tags: N-terminal GST; chain copies: 3; dsDNA, one strand shown
# HSF1, sequence (Q00613 whole entry): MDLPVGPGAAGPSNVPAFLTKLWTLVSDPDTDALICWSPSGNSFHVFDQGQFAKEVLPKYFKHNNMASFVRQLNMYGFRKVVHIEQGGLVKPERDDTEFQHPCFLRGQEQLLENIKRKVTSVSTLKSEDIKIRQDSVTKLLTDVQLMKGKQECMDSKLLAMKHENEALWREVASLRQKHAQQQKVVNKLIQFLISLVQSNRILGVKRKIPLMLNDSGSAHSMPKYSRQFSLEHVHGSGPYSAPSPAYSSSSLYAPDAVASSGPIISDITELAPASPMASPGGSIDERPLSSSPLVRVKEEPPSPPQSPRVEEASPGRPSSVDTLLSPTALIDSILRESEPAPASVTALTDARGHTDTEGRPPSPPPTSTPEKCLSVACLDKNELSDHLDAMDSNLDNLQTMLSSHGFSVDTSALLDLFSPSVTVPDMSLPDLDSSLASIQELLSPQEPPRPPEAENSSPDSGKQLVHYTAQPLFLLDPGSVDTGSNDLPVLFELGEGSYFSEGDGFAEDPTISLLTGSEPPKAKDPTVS
# How it was run: as §1
# [4] = target: T2, SPIC (Homo sapiens, UniProt Q8N5J4 1-248); settings: protein: recombinant; tags: N-terminal GST; dsDNA, one strand shown
# T2 sequence: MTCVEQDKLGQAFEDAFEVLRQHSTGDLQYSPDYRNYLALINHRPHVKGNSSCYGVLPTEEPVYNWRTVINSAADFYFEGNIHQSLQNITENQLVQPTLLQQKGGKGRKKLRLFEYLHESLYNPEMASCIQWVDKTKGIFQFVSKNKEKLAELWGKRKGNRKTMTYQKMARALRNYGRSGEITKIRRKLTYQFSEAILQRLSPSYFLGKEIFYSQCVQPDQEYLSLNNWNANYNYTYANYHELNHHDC
# How it was run: as §1
# [5] = target: ELF4 (Homo sapiens, UniProt Q99607 1-663); settings: protein: recombinant; tags: N-terminal GST; dsDNA, one strand shown
# ELF4, sequence (Q99607 whole entry): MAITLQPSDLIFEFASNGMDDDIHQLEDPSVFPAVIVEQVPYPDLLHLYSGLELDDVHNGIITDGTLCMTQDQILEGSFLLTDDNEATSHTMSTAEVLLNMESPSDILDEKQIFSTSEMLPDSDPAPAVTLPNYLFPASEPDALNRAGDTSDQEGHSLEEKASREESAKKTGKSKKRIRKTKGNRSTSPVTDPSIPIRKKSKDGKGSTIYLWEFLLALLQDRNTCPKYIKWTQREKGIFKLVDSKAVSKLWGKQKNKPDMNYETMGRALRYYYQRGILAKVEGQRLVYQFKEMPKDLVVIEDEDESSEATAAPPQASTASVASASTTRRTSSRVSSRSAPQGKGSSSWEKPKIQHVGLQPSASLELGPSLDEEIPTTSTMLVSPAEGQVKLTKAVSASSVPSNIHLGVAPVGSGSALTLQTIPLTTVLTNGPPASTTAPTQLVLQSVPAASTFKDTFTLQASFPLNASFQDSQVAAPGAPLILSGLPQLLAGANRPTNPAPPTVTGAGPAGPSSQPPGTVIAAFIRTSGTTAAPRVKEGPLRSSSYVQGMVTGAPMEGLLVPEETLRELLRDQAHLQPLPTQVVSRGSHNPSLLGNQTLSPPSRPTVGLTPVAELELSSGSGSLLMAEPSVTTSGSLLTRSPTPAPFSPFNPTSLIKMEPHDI
# How it was run: as §1
# [6] = target: T3, ELK4 (Homo sapiens, UniProt P28324-2 1-405); settings: protein: recombinant; tags: N-terminal GST; dsDNA, one strand shown
# T3 sequence: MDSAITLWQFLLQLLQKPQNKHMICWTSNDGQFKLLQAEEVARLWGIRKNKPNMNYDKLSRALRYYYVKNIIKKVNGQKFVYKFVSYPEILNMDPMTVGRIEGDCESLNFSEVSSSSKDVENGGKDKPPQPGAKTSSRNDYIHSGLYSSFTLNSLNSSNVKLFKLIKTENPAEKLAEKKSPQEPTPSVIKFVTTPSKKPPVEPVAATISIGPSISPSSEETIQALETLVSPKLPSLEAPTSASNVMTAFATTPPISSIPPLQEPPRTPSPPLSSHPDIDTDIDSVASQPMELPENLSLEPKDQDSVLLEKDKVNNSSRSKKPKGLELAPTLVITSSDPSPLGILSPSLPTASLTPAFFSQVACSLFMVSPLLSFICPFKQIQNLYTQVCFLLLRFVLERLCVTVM
# How it was run: as §1
# [7] = target: T4, ETV2 (Homo sapiens, UniProt O00321 1-342); settings: protein: recombinant; tags: N-terminal GST; dsDNA, one strand shown
# T4 sequence: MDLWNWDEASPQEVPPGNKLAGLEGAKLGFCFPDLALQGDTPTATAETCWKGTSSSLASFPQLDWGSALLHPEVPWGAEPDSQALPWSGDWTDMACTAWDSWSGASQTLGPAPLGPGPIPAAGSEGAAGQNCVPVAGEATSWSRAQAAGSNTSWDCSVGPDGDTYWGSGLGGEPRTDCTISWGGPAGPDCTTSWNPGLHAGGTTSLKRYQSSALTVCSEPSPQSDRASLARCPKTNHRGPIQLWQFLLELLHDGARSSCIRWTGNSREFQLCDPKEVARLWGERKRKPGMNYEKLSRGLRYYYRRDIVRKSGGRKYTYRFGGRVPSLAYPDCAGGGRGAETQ
# How it was run: as §1
# [8] = target: T5, ELF3 (Homo sapiens, UniProt P78545 1-371); settings: protein: recombinant; tags: N-terminal GST; dsDNA, one strand shown
# T5 sequence: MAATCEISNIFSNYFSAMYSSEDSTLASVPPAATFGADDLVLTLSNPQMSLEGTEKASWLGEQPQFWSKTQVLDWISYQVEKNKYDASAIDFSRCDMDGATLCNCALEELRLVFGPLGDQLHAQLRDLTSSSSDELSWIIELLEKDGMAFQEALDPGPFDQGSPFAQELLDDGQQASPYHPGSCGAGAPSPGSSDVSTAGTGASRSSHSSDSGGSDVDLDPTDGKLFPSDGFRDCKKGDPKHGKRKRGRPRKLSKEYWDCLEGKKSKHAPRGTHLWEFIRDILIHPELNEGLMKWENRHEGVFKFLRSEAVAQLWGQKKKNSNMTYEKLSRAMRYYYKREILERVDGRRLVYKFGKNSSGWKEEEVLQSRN
# How it was run: as §1
# [9] = target: CRX (Homo sapiens, UniProt O43186 1-299); settings: protein: recombinant; tags: N-terminal GST; dsDNA, one strand shown
# CRX, sequence (O43186 whole entry): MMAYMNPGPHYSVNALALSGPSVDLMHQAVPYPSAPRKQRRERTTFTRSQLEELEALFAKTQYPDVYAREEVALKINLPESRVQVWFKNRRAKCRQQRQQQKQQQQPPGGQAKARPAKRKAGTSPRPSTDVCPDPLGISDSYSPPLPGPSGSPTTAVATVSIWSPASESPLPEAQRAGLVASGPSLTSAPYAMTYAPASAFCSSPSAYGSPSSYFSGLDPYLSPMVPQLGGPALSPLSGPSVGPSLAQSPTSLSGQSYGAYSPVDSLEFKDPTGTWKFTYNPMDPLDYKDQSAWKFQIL
# How it was run: as §1
# [10] = target: ETV1 (Homo sapiens, UniProt P50549 1-477); settings: protein: recombinant; tags: N-terminal GST; dsDNA, one strand shown
# ETV1, sequence (P50549 whole entry): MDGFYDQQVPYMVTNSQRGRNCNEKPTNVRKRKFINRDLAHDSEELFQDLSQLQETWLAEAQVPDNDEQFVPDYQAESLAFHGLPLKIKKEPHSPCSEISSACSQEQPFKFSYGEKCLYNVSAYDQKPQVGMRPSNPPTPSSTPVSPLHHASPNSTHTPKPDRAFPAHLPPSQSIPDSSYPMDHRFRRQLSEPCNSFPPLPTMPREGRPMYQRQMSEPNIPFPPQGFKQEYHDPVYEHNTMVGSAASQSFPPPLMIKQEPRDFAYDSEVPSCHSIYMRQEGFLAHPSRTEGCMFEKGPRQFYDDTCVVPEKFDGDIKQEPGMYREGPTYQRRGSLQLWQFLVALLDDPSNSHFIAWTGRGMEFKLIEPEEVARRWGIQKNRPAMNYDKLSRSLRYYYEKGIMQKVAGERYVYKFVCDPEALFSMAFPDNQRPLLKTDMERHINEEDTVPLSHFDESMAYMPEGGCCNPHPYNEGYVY
# How it was run: as §1
# [11] = target: T6, ERF (Homo sapiens, UniProt P50548 1-548); settings: protein: recombinant; tags: N-terminal GST; dsDNA, one strand shown
# T6 sequence: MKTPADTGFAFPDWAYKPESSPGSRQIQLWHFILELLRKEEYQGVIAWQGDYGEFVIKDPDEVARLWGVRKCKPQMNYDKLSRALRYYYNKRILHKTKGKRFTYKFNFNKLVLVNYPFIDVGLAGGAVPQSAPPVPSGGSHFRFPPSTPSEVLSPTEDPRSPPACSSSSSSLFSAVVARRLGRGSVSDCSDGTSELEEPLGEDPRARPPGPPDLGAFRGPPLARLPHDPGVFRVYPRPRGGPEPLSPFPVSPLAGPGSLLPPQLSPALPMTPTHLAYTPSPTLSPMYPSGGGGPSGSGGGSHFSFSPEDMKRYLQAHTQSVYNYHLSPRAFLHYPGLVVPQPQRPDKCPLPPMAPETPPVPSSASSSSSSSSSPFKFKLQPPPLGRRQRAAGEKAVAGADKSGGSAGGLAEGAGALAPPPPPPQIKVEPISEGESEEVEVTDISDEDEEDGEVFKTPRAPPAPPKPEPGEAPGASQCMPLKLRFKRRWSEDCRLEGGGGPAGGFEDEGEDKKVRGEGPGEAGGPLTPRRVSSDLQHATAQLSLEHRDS
# How it was run: as §1
# [12] = target: T7, ETV3L (Homo sapiens, UniProt Q6ZN32 1-361); settings: protein: recombinant; tags: N-terminal GST; dsDNA, one strand shown
# T7 sequence: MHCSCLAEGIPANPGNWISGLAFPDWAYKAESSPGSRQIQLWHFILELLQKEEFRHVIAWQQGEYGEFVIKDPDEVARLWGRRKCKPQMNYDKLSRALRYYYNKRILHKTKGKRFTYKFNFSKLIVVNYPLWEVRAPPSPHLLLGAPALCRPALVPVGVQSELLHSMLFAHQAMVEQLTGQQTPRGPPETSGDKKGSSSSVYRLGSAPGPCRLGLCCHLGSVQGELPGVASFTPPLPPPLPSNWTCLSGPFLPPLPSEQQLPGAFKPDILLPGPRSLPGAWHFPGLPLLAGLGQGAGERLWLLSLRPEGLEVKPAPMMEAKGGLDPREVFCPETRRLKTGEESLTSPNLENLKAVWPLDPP
# How it was run: as §1
# [13] = target: T8, ETS2 (Homo sapiens, UniProt P15036 1-469); settings: protein: recombinant; tags: N-terminal GST; dsDNA, one strand shown
# T8 sequence: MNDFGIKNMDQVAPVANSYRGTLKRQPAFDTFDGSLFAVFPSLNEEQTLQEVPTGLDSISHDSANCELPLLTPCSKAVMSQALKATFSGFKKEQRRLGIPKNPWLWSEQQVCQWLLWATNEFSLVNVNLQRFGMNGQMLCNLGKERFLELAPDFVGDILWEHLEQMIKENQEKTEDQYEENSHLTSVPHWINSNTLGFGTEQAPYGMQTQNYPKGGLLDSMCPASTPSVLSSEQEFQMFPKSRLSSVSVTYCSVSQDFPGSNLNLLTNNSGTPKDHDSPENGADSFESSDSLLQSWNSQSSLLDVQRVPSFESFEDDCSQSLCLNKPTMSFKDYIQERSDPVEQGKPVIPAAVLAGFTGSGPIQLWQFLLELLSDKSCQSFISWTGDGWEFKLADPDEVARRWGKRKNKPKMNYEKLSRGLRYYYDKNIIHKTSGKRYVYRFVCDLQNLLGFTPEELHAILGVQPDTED
# How it was run: as §1
# [14] = target: T9, ETV7 (Homo sapiens, UniProt Q9Y603 1-341); settings: protein: recombinant; tags: N-terminal GST; dsDNA, one strand shown
# T9 sequence: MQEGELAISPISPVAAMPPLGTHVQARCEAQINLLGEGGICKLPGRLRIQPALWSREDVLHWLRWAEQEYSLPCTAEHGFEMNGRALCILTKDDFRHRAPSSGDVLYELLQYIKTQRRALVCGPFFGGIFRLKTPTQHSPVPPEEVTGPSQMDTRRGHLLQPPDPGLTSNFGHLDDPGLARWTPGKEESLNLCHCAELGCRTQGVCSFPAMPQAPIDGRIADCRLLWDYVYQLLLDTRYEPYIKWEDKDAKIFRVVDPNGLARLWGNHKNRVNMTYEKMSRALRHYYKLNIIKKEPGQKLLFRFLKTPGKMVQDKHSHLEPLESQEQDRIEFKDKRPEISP
# How it was run: as §1
# [15] = target: T10, ELF5 (Homo sapiens, UniProt Q9UKW6-2 1-255); settings: protein: recombinant; tags: N-terminal GST; dsDNA, one strand shown
# T10 sequence: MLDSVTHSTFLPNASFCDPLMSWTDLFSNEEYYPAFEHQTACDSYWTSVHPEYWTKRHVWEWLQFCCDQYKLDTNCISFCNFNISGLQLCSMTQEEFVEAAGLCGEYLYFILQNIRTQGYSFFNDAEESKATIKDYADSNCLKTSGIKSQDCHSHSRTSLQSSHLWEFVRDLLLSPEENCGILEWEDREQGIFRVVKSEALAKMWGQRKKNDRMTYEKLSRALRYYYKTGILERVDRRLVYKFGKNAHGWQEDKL
# How it was run: as §1
# [16] = target: T11, ETV3 (Homo sapiens, UniProt P41162-2 1-143); settings: protein: recombinant; tags: N-terminal GST; dsDNA, one strand shown
# T11 sequence: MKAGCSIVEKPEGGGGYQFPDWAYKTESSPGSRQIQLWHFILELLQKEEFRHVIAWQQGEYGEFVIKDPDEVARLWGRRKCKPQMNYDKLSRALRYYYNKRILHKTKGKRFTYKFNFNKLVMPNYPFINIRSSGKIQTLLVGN
# How it was run: as §1
# [17] = target: ETV6 (Homo sapiens, UniProt P41212 1-452); settings: protein: recombinant; tags: N-terminal GST; dsDNA, one strand shown
# ETV6, sequence (P41212 whole entry): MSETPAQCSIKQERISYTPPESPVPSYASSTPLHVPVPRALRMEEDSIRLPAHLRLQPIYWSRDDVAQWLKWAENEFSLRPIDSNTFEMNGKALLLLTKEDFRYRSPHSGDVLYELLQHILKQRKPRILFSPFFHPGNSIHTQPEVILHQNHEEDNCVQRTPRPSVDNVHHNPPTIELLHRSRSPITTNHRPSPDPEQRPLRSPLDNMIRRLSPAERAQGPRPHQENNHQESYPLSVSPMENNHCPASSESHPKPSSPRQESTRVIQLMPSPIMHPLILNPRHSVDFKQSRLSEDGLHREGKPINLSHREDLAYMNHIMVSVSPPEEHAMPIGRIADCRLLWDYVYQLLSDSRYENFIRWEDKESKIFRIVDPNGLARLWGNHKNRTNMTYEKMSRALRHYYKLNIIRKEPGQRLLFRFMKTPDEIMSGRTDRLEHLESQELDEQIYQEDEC
# How it was run: as §1
sequence,measurement,setting,value
TTGAGG,binding signal,[1],"1.06 fold enrichment (6-mer frequency, TF over GST control)"
same,binding signal,[2],"1.09 fold enrichment (6-mer frequency, TF over GST control)"
same,binding signal,[3],"1.01 fold enrichment (6-mer frequency, TF over GST control)"
same,binding signal,[4],"1.26 fold enrichment (6-mer frequency, TF over GST control)"
same,binding signal,[5],"1.13 fold enrichment (6-mer frequency, TF over GST control)"
same,binding signal,[6],"1.23 fold enrichment (6-mer frequency, TF over GST control)"
same,binding signal,[7],"1.1 fold enrichment (6-mer frequency, TF over GST control)"
same,binding signal,[8],"1.05 fold enrichment (6-mer frequency, TF over GST control)"
same,binding signal,[9],"1.02 fold enrichment (6-mer frequency, TF over GST control)"
same,binding signal,[10],"1.06 fold enrichment (6-mer frequency, TF over GST control)"
same,binding signal,[11],"1.12 fold enrichment (6-mer frequency, TF over GST control)"
same,binding signal,[12],"1.03 fold enrichment (6-mer frequency, TF over GST control)"
same,binding signal,[13],"1.04 fold enrichment (6-mer frequency, TF over GST control)"
same,binding signal,[14],"1.03 fold enrichment (6-mer frequency, TF over GST control)"
same,binding signal,[15],"1.11 fold enrichment (6-mer frequency, TF over GST control)"
same,binding signal,[16],"1.12 fold enrichment (6-mer frequency, TF over GST control)"
same,binding signal,[17],"1.13 fold enrichment (6-mer frequency, TF over GST control)"
